Reference: the supplement of paper PMC10849652
The full data set covers some 8,800 targets. This sample favours those with a hit. About 0.5% of all pairs of compound and target were hits.

What was measured:
Assay in all cases: log2 fold change, soluble protein after heating vs DMSO (PISA); higher = thermal stabilisation; K562 lysate, 10 uM; active = over 0.2 and 3.5 SD of the protein, either way, in both replicates (recomputed)
ibrutinib = compound: C=CC(=O)N1CCC[C@@H](n2nc(-c3ccc(Oc4ccccc4)cc3)c3c(N)ncnc32)C1 [ibrutinib]
How it was run: (§1)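 Log-two fold change in thermal stability relative to solvent controls is reported from duplicates. For each sample, crude K562 extract from dounce-homogenised pellets in PBS pH 7.4 with 1 mM MgCl2, at 1 mg/mL protein, was treated with 10 μM compound for 30 min. Aliquots heated for 3 min across 48°C-58°C were pooled, brought to 0.5% NP-40 at 4°C and cleared at 21,000xg for 90 min. The supernatant was quantified by TMTpro 16plex LC-MS/MS with channel sums equalised.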

[1] = compound: CC(=O)c1cnc2ccc(-c3cc(Cl)c(O)c(Cl)c3)nc2c1N[C@H]1CC[C@H](CN(C)C)CC1
How it was run: as §1

ralimetinib = compound: CC(C)(C)Cn1c(N)nc2ccc(-c3[nH]c(C(C)(C)C)nc3-c3ccc(F)cc3)nc21 [ralimetinib]
How it was run: as §1

[2] = compound: CC(C)(O)CC(=O)NCCn1ccc2ncnc(Nc3ccc(Oc4cccc(C(F)(F)F)c4)c(Cl)c3)c21
How it was run: as §1

[3] = compound: CC(C)C1=C2N=C(C=C(N2N=C1)NCC3=CC=CC=C3)NCCCCCCN
How it was run: as §1

[4] = compound: CC1=C(C(CC(=O)N1)C2=CC=C(C=C2)C(F)(F)F)C(=O)NC3=C(C=C4C(=C3)C=NN4)F
How it was run: as §1

[5] = compound: CC1=C(C2=C(C=C1)C(=O)C3=CC=CC=C3N2CCCN)C
How it was run: as §1

[6] = compound: CC1=C(C=C(C=C1)NC(=O)C2=CC(=CC=C2)C(C)(C)C#N)NC3=CC4=C(C=C3)N=CN(C4=O)C
How it was run: as §1

[7] = compound: CC1=C(C=C(C=C1)NC(=O)C2=CC(=CC=C2)N(C)C)NC(=O)C3=CC=C(C=C3)O
How it was run: as §1

[8] = compound: CC1=CC=C(C=C1)SC2=C3C=C(SC3=CN=C2)C(=O)N
How it was run: as §1

Measured: log2 fold change

SQLE (UniProt Q14534)
inactive: ibrutinib 0.028 | [1] 0.051 | ralimetinib 0.081 | [2] -0.047 | [3] 0 | [4] -0.02 | [5] -0.006 | [6] 0.039 | [7] -0.06 | [8] -0.027

SMAD9 (UniProt O15198)
inactive: ibrutinib -0.025 | [1] -0.018 | ralimetinib -0.034 | [2] 0.029 | [3] 0.021 | [4] -0.038 | [5] 0.079 | [6] -0.028 | [7] -0.072 | [8] -0.029

TARBP1 (UniProt Q13395)
inactive: ibrutinib -0.021 | [1] 0.036 | ralimetinib 0.162 | [2] 0.03 | [3] -0.051 | [4] -0.027 | [5] -0.077 | [6] 0.002 | [7] 0.035 | [8] -0.036

SLC38A1 (UniProt Q9H2H9)
inactive: ibrutinib 0.001 | [1] -0.053 | ralimetinib -0.021 | [2] -0.041 | [3] 0.037 | [4] -0.001 | [5] -0.039 | [6] 0.027 | [7] 0.018 | [8] -0.01

STAU1 (UniProt O95793)
inactive: ibrutinib 0.043 | [1] -0.021 | ralimetinib 0.03 | [2] -0.011 | [3] 0 | [4] 0.017 | [5] -0.022 | [6] -0.037 | [7] 0.018 | [8] 0.022

SNW1 (UniProt Q13573)
Chain of UniProt Q13573 (Q13573 whole entry, looked up): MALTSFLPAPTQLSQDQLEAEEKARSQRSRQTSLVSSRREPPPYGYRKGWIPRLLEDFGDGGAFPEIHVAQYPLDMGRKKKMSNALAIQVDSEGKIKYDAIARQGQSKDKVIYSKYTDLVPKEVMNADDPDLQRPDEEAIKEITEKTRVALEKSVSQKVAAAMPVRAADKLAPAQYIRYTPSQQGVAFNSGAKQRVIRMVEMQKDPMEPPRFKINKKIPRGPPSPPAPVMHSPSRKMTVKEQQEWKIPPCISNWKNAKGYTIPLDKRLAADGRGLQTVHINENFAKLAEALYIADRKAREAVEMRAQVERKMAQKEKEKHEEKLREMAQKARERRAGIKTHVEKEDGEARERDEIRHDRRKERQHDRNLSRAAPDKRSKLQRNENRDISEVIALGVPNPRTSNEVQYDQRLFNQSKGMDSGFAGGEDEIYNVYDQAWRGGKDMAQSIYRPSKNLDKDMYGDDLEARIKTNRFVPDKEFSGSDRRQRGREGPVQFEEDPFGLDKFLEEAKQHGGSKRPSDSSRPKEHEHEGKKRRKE
inactive: ibrutinib 0.01 | [1] 0.001 | ralimetinib -0.005 | [2] -0.007 | [3] 0.014 | [4] 0.007 | [5] -0.045 | [6] 0.016 | [7] -0.004 | [8] 0.015

SYNRG (UniProt Q9UMZ2)
inactive: ibrutinib -0.023 | [1] -0.028 | ralimetinib -0.016 | [2] -0.083 | [3] 0.015 | [4] -0.019 | [5] -0.018 | [6] -0.042 | [7] 0.022 | [8] -0.052

SND1 (UniProt Q7KZF4)
inactive: ibrutinib 0.012 | [1] 0.004 | ralimetinib 0.03 | [2] 0.044 | [3] 0.027 | [4] 0.024 | [5] 0.015 | [6] 0.003 | [7] 0.038 | [8] 0.024

TADA3 (UniProt O75528)
inactive: ibrutinib 0.032 | [1] 0 | ralimetinib -0.013 | [2] -0.022 | [3] 0.018 | [4] -0.003 | [5] -0.005 | [6] 0.054 | [7] 0.024 | [8] -0.011

STARD3 isoform 3 (UniProt Q14849)
inactive: ibrutinib 0.039 | [1] 0.044 | ralimetinib -0.074 | [2] -0.018 | [3] 0.011 | [4] 0.033 | [5] -0.072 | [6] 0.073 | [7] 0.021 | [8] 0.028

SLC25A25 isoform 3 (UniProt Q6KCM7)
Chain of UniProt Q6KCM7 (Q6KCM7 whole entry, looked up): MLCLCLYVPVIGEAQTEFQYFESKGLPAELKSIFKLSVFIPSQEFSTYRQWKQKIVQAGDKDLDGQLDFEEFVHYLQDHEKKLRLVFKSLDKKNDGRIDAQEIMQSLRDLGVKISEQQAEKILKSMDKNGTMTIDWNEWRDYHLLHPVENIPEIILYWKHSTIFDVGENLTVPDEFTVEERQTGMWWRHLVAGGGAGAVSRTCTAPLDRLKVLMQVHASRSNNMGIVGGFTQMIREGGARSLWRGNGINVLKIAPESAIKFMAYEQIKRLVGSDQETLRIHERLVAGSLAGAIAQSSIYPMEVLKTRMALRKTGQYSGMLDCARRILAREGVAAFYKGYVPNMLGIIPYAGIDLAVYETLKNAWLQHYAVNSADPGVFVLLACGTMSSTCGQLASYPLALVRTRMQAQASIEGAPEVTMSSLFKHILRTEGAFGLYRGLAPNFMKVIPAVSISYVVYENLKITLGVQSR
inactive: ibrutinib -0.015 | [1] -0.028 | ralimetinib 0.011 | [2] 0.021 | [3] 0.018 | [4] 0.022 | [5] -0.036 | [6] 0.017 | [7] -0.012 | [8] 0.034

SMYD3 (UniProt Q9H7B4)
inactive: ibrutinib -0.009 | [1] -0.002 | ralimetinib 0.032 | [2] -0.012 | [3] 0.034 | [4] -0.037 | [5] -0.028 | [6] 0.038 | [7] 0.036 | [8] -0.027

SMG1 (UniProt Q96Q15)
Chain of UniProt Q96Q15 (Q96Q15 whole entry, looked up): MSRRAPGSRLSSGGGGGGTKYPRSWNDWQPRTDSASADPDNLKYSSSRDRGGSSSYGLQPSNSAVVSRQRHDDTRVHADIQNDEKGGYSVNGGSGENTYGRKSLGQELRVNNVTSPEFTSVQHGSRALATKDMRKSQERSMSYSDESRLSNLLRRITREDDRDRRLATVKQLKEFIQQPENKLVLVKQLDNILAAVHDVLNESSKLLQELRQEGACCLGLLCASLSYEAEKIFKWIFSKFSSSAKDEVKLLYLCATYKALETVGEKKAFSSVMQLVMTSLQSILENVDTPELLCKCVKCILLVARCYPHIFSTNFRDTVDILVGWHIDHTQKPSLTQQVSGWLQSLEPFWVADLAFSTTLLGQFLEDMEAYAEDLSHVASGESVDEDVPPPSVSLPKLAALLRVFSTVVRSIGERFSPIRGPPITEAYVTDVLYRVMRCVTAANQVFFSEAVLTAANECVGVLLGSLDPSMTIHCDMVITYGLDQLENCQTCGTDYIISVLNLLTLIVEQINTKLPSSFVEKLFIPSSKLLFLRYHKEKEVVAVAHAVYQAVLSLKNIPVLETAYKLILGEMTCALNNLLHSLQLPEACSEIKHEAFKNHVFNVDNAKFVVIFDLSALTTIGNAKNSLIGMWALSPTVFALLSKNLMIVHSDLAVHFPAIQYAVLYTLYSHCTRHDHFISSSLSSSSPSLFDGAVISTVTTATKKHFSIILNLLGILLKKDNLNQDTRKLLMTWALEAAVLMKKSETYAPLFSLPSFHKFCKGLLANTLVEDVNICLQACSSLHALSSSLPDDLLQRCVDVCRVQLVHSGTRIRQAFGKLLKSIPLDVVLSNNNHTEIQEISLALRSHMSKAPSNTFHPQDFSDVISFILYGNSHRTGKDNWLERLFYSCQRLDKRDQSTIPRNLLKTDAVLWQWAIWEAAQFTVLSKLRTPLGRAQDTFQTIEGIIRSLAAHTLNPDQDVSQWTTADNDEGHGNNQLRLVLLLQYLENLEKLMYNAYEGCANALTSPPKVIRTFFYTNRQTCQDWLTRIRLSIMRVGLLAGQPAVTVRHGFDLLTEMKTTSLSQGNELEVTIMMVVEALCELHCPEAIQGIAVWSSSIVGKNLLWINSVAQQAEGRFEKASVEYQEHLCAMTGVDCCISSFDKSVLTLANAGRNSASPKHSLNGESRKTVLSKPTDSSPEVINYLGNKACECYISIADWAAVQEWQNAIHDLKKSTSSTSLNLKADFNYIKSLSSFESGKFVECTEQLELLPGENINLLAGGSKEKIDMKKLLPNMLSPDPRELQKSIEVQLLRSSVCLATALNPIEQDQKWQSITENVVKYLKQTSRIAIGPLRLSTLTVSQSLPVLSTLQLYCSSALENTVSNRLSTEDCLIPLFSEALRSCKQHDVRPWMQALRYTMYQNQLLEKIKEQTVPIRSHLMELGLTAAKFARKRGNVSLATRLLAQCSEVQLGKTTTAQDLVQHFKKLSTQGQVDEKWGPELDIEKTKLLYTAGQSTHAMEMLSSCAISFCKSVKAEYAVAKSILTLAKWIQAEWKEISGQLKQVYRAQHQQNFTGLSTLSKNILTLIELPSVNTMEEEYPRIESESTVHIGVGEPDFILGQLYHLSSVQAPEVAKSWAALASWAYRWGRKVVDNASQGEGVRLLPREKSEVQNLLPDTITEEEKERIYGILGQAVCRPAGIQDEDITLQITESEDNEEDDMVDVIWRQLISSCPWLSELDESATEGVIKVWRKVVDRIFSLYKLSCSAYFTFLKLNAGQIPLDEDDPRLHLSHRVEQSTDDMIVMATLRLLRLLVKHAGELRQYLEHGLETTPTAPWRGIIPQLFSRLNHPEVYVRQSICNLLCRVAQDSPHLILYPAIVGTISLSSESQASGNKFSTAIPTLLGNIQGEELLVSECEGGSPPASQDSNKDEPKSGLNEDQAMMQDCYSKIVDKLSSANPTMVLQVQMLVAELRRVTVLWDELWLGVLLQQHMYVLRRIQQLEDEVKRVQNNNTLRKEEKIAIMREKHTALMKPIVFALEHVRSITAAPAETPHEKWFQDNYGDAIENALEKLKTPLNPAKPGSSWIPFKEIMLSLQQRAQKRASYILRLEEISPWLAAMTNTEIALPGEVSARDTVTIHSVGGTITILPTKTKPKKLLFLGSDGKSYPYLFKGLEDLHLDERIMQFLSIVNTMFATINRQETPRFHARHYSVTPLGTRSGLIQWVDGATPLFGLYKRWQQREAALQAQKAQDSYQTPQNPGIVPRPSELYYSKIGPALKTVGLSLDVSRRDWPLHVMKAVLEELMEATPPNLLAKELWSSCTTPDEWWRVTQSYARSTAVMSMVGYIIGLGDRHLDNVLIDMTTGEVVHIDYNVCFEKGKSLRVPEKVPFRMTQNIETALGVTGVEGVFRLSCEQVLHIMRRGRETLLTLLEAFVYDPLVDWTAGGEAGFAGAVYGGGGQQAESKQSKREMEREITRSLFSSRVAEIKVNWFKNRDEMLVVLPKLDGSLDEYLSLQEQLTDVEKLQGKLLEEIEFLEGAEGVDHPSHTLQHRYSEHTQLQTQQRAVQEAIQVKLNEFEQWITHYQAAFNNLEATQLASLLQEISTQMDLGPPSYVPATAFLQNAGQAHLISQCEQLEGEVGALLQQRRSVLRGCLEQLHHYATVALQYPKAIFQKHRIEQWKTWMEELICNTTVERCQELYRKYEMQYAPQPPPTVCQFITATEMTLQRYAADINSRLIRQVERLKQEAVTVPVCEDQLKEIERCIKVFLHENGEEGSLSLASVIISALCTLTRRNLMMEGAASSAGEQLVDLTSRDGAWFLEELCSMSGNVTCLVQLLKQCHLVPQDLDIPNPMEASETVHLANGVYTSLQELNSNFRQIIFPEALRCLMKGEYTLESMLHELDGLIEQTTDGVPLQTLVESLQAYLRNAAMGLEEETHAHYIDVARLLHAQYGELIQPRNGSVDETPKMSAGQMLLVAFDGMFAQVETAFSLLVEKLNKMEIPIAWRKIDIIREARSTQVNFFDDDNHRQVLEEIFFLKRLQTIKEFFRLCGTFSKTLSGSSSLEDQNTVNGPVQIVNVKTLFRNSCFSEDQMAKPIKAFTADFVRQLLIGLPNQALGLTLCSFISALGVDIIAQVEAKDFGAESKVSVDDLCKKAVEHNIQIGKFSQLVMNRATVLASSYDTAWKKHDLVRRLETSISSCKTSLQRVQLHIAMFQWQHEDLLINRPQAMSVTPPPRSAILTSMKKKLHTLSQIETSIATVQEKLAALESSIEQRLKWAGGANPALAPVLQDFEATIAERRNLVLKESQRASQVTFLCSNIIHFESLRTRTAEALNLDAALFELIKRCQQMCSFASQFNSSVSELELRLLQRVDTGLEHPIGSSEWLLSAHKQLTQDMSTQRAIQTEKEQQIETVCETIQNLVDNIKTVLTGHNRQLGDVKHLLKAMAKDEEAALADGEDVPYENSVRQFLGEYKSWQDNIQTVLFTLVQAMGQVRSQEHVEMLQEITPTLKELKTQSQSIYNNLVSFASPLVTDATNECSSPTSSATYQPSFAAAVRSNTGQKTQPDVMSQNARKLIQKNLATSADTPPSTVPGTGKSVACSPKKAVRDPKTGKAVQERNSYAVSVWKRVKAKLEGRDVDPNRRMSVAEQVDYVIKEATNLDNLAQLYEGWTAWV
inactive: ibrutinib 0.041 | [1] 0.017 | ralimetinib 0.044 | [2] -0.019 | [3] -0.003 | [4] 0.005 | [5] 0.027 | [6] 0.023 | [7] 0.017 | [8] 0.007

SRP54 (UniProt P61011)
inactive: ibrutinib -0.039 | [1] -0.023 | ralimetinib 0.031 | [2] 0.015 | [3] 0.036 | [4] 0.034 | [5] -0.069 | [6] -0.021 | [7] 0.007 | [8] -0.009

SLC30A9 (UniProt Q6PML9)
inactive: ibrutinib 0.061 | [1] 0.002 | ralimetinib -0.03 | [2] 0.064 | [3] 0.021 | [4] -0.033 | [5] 0.008 | [6] 0.017 | [7] -0.213 | [8] -0.009

SMAD2 (UniProt Q15796)
inactive: ibrutinib 0.041 | [1] -0.014 | ralimetinib 0.025 | [2] 0.012 | [3] 0.005 | [4] -0.061 | [5] -0.014 | [6] 0.054 | [7] 0.029 | [8] 0.017

SLC26A6 (UniProt Q9BXS9)
inactive: ibrutinib -0.242 | [1] 0.018 | ralimetinib 0.019 | [2] -0.056 | [3] -0.05 | [4] -0.157 | [5] -0.022 | [6] 0.017 | [7] 0.033 | [8] -0.056

STMN3 (UniProt Q9NZ72)
Chain of UniProt Q9NZ72 (Q9NZ72 whole entry, looked up): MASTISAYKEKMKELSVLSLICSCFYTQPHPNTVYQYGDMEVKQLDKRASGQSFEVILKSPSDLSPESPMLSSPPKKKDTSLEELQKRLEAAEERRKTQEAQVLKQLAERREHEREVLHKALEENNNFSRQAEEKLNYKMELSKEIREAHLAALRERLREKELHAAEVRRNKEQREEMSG
inactive: ibrutinib 0.006 | [1] -0.028 | ralimetinib 0.093 | [2] 0.025 | [3] -0.089 | [4] -0.003 | [5] -0.059 | [6] 0.012 | [7] -0.011 | [8] 0.009

SSNA1 (UniProt O43805)
Chain of UniProt O43805 (O43805 whole entry, looked up): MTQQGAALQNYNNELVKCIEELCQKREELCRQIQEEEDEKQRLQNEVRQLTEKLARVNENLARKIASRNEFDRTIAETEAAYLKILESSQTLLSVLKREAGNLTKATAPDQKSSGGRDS
inactive: ibrutinib 0.187 | [1] 0.017 | ralimetinib -0.049 | [2] 0.012 | [3] 0.003 | [4] -0.012 | [5] -0.026 | [6] 0.013 | [7] 0.02 | [8] -0.024

SMC2 (UniProt O95347)
inactive: ibrutinib 0.014 | [1] -0.011 | ralimetinib -0.016 | [2] -0.008 | [3] 0.014 | [4] -0.012 | [5] 0 | [6] 0 | [7] 0.013 | [8] 0.001

SSB (UniProt P05455)
inactive: ibrutinib -0.007 | [1] -0.009 | ralimetinib -0.005 | [2] -0.006 | [3] 0.004 | [4] -0.015 | [5] -0.013 | [6] -0.006 | [7] 0.007 | [8] 0.006

STK3 isoform 2 (UniProt Q13188)
inactive: ibrutinib 0.11 | [1] 0.364 | ralimetinib -0.001 | [2] 0.037 | [3] 0.026 | [4] -0.005 | [5] 0 | [6] -0.025 | [7] 0.016 | [8] -0.073

SKA2 (UniProt Q8WVK7)
inactive: ibrutinib 0.037 | [1] 0.004 | ralimetinib 0.016 | [2] -0.003 | [3] 0.014 | [4] -0.004 | [5] 0.032 | [6] -0.099 | [7] -0.011 | [8] -0.03

SFN (UniProt P31947)
inactive: ibrutinib 0.015 | [1] 0.01 | ralimetinib -0.002 | [2] 0.035 | [3] 0.016 | [4] 0.045 | [5] 0.031 | [6] -0.036 | [7] -0.004 | [8] -0.021

SHKBP1 (UniProt Q8TBC3)
inactive: ibrutinib 0.064 | [1] -0.02 | ralimetinib 0.063 | [2] 0.006 | [3] 0.067 | [4] -0.005 | [5] -0.051 | [6] 0.038 | [7] 0.052 | [8] 0.004

SPG11 (UniProt Q96JI7)
inactive: ibrutinib 0.077 | [1] 0.068 | ralimetinib 0.049 | [2] -0.024 | [3] -0.011 | [4] -0.048 | [5] -0.063 | [6] -0.061 | [7] 0.098 | [8] 0.007

SVIP (UniProt Q8NHG7)
Chain of UniProt Q8NHG7 (Q8NHG7 whole entry, looked up): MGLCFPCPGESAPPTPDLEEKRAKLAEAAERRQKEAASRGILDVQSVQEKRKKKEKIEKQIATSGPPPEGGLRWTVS
inactive: ibrutinib 0.088 | [1] -0.031 | ralimetinib 0.01 | [2] -0.062 | [3] -0.017 | [4] -0.029 | [5] -0.014 | [6] 0.075 | [7] 0.017 | [8] -0.019

TAF6L (UniProt Q9Y6J9)
inactive: ibrutinib 0.072 | [1] 0.046 | ralimetinib 0.042 | [2] -0.078 | [3] 0.01 | [4] -0.041 | [5] -0.006 | [6] -0.027 | [7] 0.027 | [8] -0.009

SKA1 (UniProt Q96BD8)
inactive: ibrutinib 0.002 | [1] 0.033 | ralimetinib -0.023 | [2] -0.017 | [3] 0.044 | [4] 0.014 | [5] 0.066 | [6] -0.017 | [7] 0.033 | [8] 0.007

SSB (UniProt E7ERC4)
inactive: ibrutinib 0.14 | [1] -0.087 | ralimetinib -0.009 | [2] -0.075 | [3] -0.046 | [4] 0.062 | [5] 0.014 | [6] 0.239 | [7] 0.093 | [8] -0.013
